Source: the antibiotic and cytotoxicity screens of Wong et al. (2023)
In all, about 39,000 compounds went through this assay and about 1,500 (3.8%) were called active. The entries come from a sample that favours actives as a whole.

These molecules were tested on HSkMC (human skeletal muscle cells) (assay: cytotoxicity call (relative viability < 0.9)). Details: 10 µM.
`COc1ccc(C#Cc2ccc([C@H]3[C@@H](CO)N4CCCCN(S(=O)(=O)c5cn(C)cn5)C[C@@H]34)cc2)cc1` was tested, and the cytotoxicity call was “inactive”. With `COC(=O)[C@@]12CC[C@@H](C)[C@@H](C)[C@@H]1C1=CC[C@H]3[C@@]4(C)CC[C@@H](OC(C)=O)C(C)(C)[C@@H]4CC[C@@]3(C)[C@@]1(C)CC2` the cytotoxicity call was “inactive”. With `O=C(O)CCNC(=O)c1cccc([N+](=O)[O-])c1` the cytotoxicity call was “inactive”. For `COCC#Cc1ccc2c(c1)O[C@@H](CN(C)Cc1ccc3c(c1)OCO3)[C@H](C)CN([C@@H](C)CO)S2(=O)=O`, the cytotoxicity call was “inactive”. For `C[C@H]1CCCCO[C@H](CN(C)Cc2ccc(C(F)(F)F)cc2)[C@@H](C)CN([C@@H](C)CO)C(=O)c2cc(NS(=O)(=O)c3ccc(F)cc3)ccc2O1`, the cytotoxicity call was “inactive”. With `CC1(C)CC[C@]2(C(=O)O[C@@H]3O[C@H](CO)[C@@H](O)[C@H](O)[C@H]3O)CC[C@]3(C)C(=CC[C@H]4[C@@]5(C)CC[C@@H](O[C@@H]6O[C@H](C(=O)O)[C@@H](O[C@@H]7OC[C@@H](O)[C@H](O)[C@H]7O)[C@H](O[C@@H]7OC[C@](O)(CO)[C@H]7O)[C@H]6O)C(C)(C)[C@@H]5CC[C@]43C)[C@@H]2C1` the cytotoxicity call was “inactive”. For `C[C@@H]1CN([C@@H](C)CO)C(=O)c2cccc(NC(=O)Nc3ccccc3)c2O[C@@H]1CN(C)Cc1ccc(Cl)c(Cl)c1`, the cytotoxicity call was “inactive”. In the case of `C[C@@H]1CN([C@@H](C)CO)C(=O)c2cc(NC(=O)CCC(F)(F)F)ccc2O[C@@H](C)CCCCO[C@H]1CN(C)C(=O)Nc1ccccc1`, the cytotoxicity call is reported as “inactive”. In the case of `C[C@@H]1CCCCO[C@@H](CN(C)Cc2ccc(Cl)c(Cl)c2)[C@@H](C)CN([C@@H](C)CO)C(=O)c2cc(NS(=O)(=O)c3cn(C)cn3)ccc2O1`, the cytotoxicity call is reported as “inactive”. For `C[C@@H]1CN([C@@H](C)CO)C(=O)c2cc(NS(C)(=O)=O)ccc2O[C@@H]1CN(C)S(=O)(=O)c1ccccc1`, the cytotoxicity call was “inactive”. For `COc1ccc(NC(=O)Nc2ccc3c(c2)C(=O)N([C@@H](C)CO)C[C@H](C)[C@@H](CN(C)Cc2ccc(C(F)(F)F)cc2)OCCCC[C@H](C)O3)cc1`, the cytotoxicity call was “inactive”. With `C[C@H](CO)N1C[C@H](C)[C@@H](CN(C)Cc2ccc(Cl)c(Cl)c2)Oc2ccc(NC(=O)Nc3ccc(C(F)(F)F)cc3)cc2CC1=O` the cytotoxicity call was “active”. `C[C@@H]1CCCCO[C@H](CN(C)Cc2ccccc2)[C@@H](C)CN([C@@H](C)CO)C(=O)c2cc(NC(=O)Cc3ccccc3)ccc2O1` was tested, and the cytotoxicity call was “inactive”. For `C[C@H](CO)N1C[C@H](C)[C@H](CN(C)C(=O)Nc2ccc(C(F)(F)F)cc2)OCCCC[C@H](C)Oc2ccc(NS(=O)(=O)c3ccc(Cl)cc3)cc2C1=O`, the cytotoxicity call was “inactive”. For `COc1ccc(CN(C)C[C@@H]2OCCCC[C@H](C)Oc3ccc(NC(=O)Nc4ccc(F)cc4)cc3C(=O)N([C@@H](C)CO)C[C@@H]2C)cc1`, the cytotoxicity call was “inactive”. With `C[C@@H]1CN([C@@H](C)CO)C(=O)c2cc(NC(=O)Nc3cccc4ccccc34)ccc2O[C@H]1CN(C)Cc1ccc(-c2ccccc2)cc1` the cytotoxicity call was “inactive”. For `C[C@H](CO)N1C[C@H](C)[C@H](CN(C)Cc2ccc(Cl)c(Cl)c2)OCCCC[C@H](C)Oc2ccc(NC(=O)NC3CCCCC3)cc2C1=O`, the cytotoxicity call was “inactive”. With `C[C@@H]1CN([C@H](C)CO)C(=O)c2cccc(NC(=O)c3ccc(-c4nccs4)cc3)c2O[C@@H]1CN(C)C(=O)NC1CCCCC1` the cytotoxicity call was “inactive”. For `C[C@@H]1CCCCO[C@@H](CN(C)Cc2ccc(Cl)c(Cl)c2)[C@H](C)CN([C@H](C)CO)C(=O)c2cc(NC(=O)c3ccccc3)ccc2O1`, the cytotoxicity call was “active”. For `CO[C@H]1CN(C)C(=O)c2ccc(NS(=O)(=O)c3cn(C)cn3)cc2OC[C@@H](C)N(CC2CC2)C[C@@H]1C`, the cytotoxicity call was “inactive”. For `O=C1O[C@@H](c2ccccc2)[C@@H](c2ccccc2)N2[C@@H](c3ccc(O)cc3)[C@]3(C(=O)Nc4ccccc43)[C@@H](C(=O)NC[C@H](O)c3ccccc3)[C@H]12`, the cytotoxicity call was “inactive”. With `C[C@H](CO)N1C[C@H](C)[C@H](CN(C)Cc2ccc(C(=O)O)cc2)Oc2ccc(NC(=O)c3ccncc3)cc2C1=O` the cytotoxicity call was “inactive”. In the case of `Cc1ccc(S(=O)(=O)Nc2ccc3c(c2)C(=O)N([C@@H](C)CO)C[C@@H](C)[C@H](CN(C)Cc2ccc(Oc4ccccc4)cc2)O3)cc1`, the cytotoxicity call is reported as “inactive”. With `COc1ccncc1-c1ccccc1CN(C(=O)c1ccc(-c2ccc(C#N)cc2)o1)c1ccc(N2CCNCC2)cc1` the cytotoxicity call was “active”. `C[C@H](CO)N1C[C@H](C)[C@@H](CN(C)C(=O)Nc2ccc(C(F)(F)F)cc2)Oc2c(NS(C)(=O)=O)cccc2C1=O` was tested, and the cytotoxicity call was “inactive”. `O=C(O)CC(O)(CC(=O)O)C(=O)O.[LiH].[LiH].[LiH]` was tested, and the cytotoxicity call was “inactive”. `C[C@@H]1CCCCO[C@H](CN(C)Cc2ccc(C(F)(F)F)cc2)[C@H](C)CN([C@@H](C)CO)C(=O)c2cc(NC(=O)CCC(F)(F)F)ccc2O1` was tested, and the cytotoxicity call was “inactive”. In the case of `C[C@@H]1CN([C@H](C)CO)C(=O)Cc2cc(NC(=O)Nc3ccc(F)cc3)ccc2O[C@H]1CN(C)Cc1ccc(Cl)c(Cl)c1`, the cytotoxicity call is reported as “active”. With `O=C(C[C@@H]1CC[C@@H](NC(=O)Cc2ccccn2)[C@H](CO)O1)NCCc1ccncc1` the cytotoxicity call was “inactive”. For `COc1ccc(CN(C)C[C@H]2OCCCC[C@@H](C)Oc3ccc(NC(=O)Nc4ccc(C(F)(F)F)cc4)cc3C(=O)N([C@H](C)CO)C[C@@H]2C)cc1`, the cytotoxicity call was “active”. For `C[C@@H]1CN([C@@H](C)CO)C(=O)c2cccc(NS(=O)(=O)c3cn(C)cn3)c2O[C@H]1CN(C)C(=O)Nc1ccccc1`, the cytotoxicity call was “inactive”. In the case of `COC(=O)CSc1nc(=O)c(C)n[nH]1`, the cytotoxicity call is reported as “inactive”. In the case of `O=C(C[C@H]1C[C@H]2c3cc(NS(=O)(=O)c4ccc(F)cc4)ccc3O[C@H]2[C@H](CO)O1)NCc1ccc(Oc2ccccc2)cc1`, the cytotoxicity call is reported as “inactive”. `NCC[C@H]1CC[C@@H](NC(=O)c2ccccc2F)[C@@H](CO)O1` was tested, and the cytotoxicity call was “inactive”. `COc1ccc2c3c(n(c2c1)C)[C@@H](CO)N(Cc1cc(cc(c1)OC)OC)C[C@]13CCN(CC1)C(=O)CN1CCOCC1` was tested, and the cytotoxicity call was “inactive”. In the case of `C[C@@H]1CCCCO[C@H](CN(C)C(=O)Nc2cccc3ccccc23)[C@@H](C)CN([C@H](C)CO)C(=O)c2cc(NS(=O)(=O)c3ccc(Cl)cc3)ccc2O1`, the cytotoxicity call is reported as “active”. For `C[C@@H]1CCCCO[C@@H](CN(C)S(=O)(=O)c2cccs2)[C@H](C)CN([C@@H](C)CO)C(=O)c2cc(NC(=O)Nc3cccc4ccccc34)ccc2O1`, the cytotoxicity call was “inactive”. With `C[C@H](CO)N1C[C@H](C)[C@H](CN(C)S(C)(=O)=O)Oc2c(NS(=O)(=O)c3cn(C)cn3)cccc2C1=O` the cytotoxicity call was “inactive”. `C[C@H]1CN([C@@H](C)CO)C(=O)c2cc(NC(=O)Nc3cccc4ccccc34)ccc2O[C@@H]1CN(C)C(=O)NC1CCCCC1` was tested, and the cytotoxicity call was “inactive”. `C/C=C/[C@@H](CCn1cc(CCO[Si](C(C)C)(C(C)C)C(C)C)nn1)[Si](C)(C)c1ccc(OC)cc1` was tested, and the cytotoxicity call was “inactive”. For `C[C@@H]1CN([C@@H](C)CO)C(=O)c2cccc(NC(=O)Nc3ccccc3)c2O[C@H]1CN(C)Cc1ccc(Oc2ccccc2)cc1`, the cytotoxicity call was “inactive”. For `C[C@@H]1CN([C@H](C)CO)C(=O)c2ccccc2-c2ccccc2CO[C@@H]1CN(C)Cc1cccc(C(F)(F)F)c1`, the cytotoxicity call was “inactive”. In the case of `C[C@@H]1CN([C@H](C)CO)C(=O)c2cc(NS(=O)(=O)c3cccs3)ccc2O[C@@H]1CN(C)Cc1ccc(Cl)c(Cl)c1`, the cytotoxicity call is reported as “inactive”. `COc1ccc2c3c([nH]c2c1)[C@@H](CO)N(Cc1ccc(cc1)Cl)C[C@]13CCN(CC1)Cc1ccccc1` was tested, and the cytotoxicity call was “active”. In the case of `C[C@@H]1CN([C@H](C)CO)C(=O)c2cc(NS(=O)(=O)c3ccc(F)cc3)ccc2O[C@@H](C)CCCCO[C@H]1CN(C)Cc1ccc(C(F)(F)F)cc1`, the cytotoxicity call is reported as “inactive”.
